Measured values published in PubChem BioAssay (Tox21).
Inconclusive results are not listed. Active and inactive are the calls of the source. Unless noted, calls follow the shape of the full dose curve.

Tests used:
[1] = qHTS assay to identify small molecule agonists of the sonic hedgehog signaling (Shh) pathway (AID 1259368); conditions: NIH/3T3 Gli1-Luc reporter, luciferase, 24 h; series mostly up to 92.4 µM;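 also: NIH/3T3-derived 3T3Gli1-Luc cells carrying a stable Gli1-driven firefly luciferase reporter; nearly all actives have a fitted effect of over 15% in size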
In short: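 NIH/3T3-derived 3T3Gli1-Luc cells with stably integrated Gli1-driven firefly luciferase, 2,000 cells/well, compounds added after 4 hr. Incubated 24 hr at 37C, 5% CO2; luminescence read after 30 min with luciferase reagent at room temperature.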

[2] = qHTS assay to identify small molecule antagonists of the sonic hedgehog signaling (Shh) pathway (AID 1259369); conditions: NIH/3T3 Gli1-Luc reporter, Shh antagonist, luminescence 24 h; series mostly up to 92.4 µM; also: nearly all actives have a fitted effect of over 45% in size; also: potency is read from the fitted curve at half-maximal effect
In short: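 NIH/3T3-derived Gli1-Luc reporter cells plated 4 h, dosed with compound, then stimulated with conditioned medium for 24 h at 37 C. Firefly luciferase luminescence read after 30 min with detection reagent at room temperature.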

[3] = qHTS assay to identify small molecule agonists of the androgen receptor (AR) signaling pathway in the presence of an antagonist - cell viability counter screen (AID 1259379; active = well fitted curve in the direction sought with a large enough effect in the repeat runs; an effect the other way counts as inactive or inconclusive;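 also: MDA-kb2 human breast cancer cells carrying an MMTV luciferase reporter; nearly all actives have a fitted effect of over 25% in size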); conditions: MDA-kb2 viability, CellTiter-Fluor, 16 h; series mostly up to 92.4 µM
In short: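 MDA-kb2 cells (MMTV-luciferase, AR/GR), 3,000/well, 5 h attachment, then 3.0 µM nilutamide (final) and compounds at 15 concentrations. Viability by CellTiter-Fluor fluorescence after 16 h at 37 °C, 0% CO2, in the reporter wells.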

[4] = qHTS assay to identify small molecule agonists of the estrogen receptor beta (ER-beta) signaling pathway - cell viability counter screen (AID 1259380; active = well fitted curve in the direction sought with a large enough effect in the repeat runs; an effect the other way counts as inactive or inconclusive; also: nearly all actives have a fitted effect of over 30% in size); conditions: ER-beta-bla HEK293T viability, CellTiter-Glo luminescence, 16 h; series mostly up to 92.4 µM
In short: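 ER-beta-UAS-bla HEK293T cells in medium with 2% charcoal-stripped FBS, pre-incubated 6 hr, then treated 16 hr at 37C. Cytotoxicity read in the same wells by CellTiter-Glo luminescence after 30 min at room temperature.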

[5] = biological target: Estrogen receptor (Homo sapiens) (UniProt P03372); experiment: qHTS assay to identify small molecule agonists of the estrogen receptor alpha (ER-alpha) signaling pathway in the presence of an antagonist (AID 1259383); conditions: VM7Luc4E2 cells, ERE-luciferase, +ICI-182,780, 22 h; series mostly up to 92.4 µM; also: top concentration of the series differs between compounds; nearly all actives have a fitted effect of over 15% in size
In short: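 VM7Luc4E2 cells express endogenous full-length ER-alpha with an ERE-luciferase reporter and were hormone-deprived for 5 days. Compounds at 15 concentrations were added with 10.0nM ICI-182,780 for 22hr at 37C. Luminescence was read with ONE-Glo.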

[6] = qHTS assay to identify small molecule agonists or antagonists of the thyroid stimulating hormone receptor (TSHR) signaling pathway - wild type cell line counter screen (AID 1259384); conditions: HEK293 wild type, cAMP HTRF counter-screen, hits give high values; series mostly up to 92.4 µM
In short: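 Wild-type Hek293 cells, 800/well, 18 h at 37C, then compound with Ro20-1724 for 30 min RT. cAMP by HTRF (cAMP-d2/anti-cAMP cryptate), 1 h RT, fluorescence read. 15 concentrations, triplicates.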

[7] = biological target: Thyrotropin receptor (Homo sapiens) (UniProt P16473); experiment: qHTS assay to identify small molecule antagonists of the thyroid stimulating hormone receptor (TSHR) signaling pathway (AID 1259385); conditions: TSHR-HEK293 cAMP HTRF, TSH-stimulated antagonist mode; series mostly up to 92.4 µM; also: nearly all actives have a fitted effect of over 20% in size
In short: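 TSHR-HEK293 cells (800/well) plated 18 h, then compounds with Ro20-1724 and TSH at 1.5 ng/mL final, 30 min at room temperature. cAMP quantified by HTRF (cAMP-d2/anti-cAMP-cryptate, 1 h); 15 concentrations in triplicate.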

[8] = qHTS assay to identify small molecule agonists of the estrogen receptor alpha (ER-alpha) signaling pathway in the presence of an antagonist - cell viability counter screen (AID 1259386; active = well fitted curve in the direction sought with a large enough effect in the repeat runs; an effect the other way counts as inactive or inconclusive;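 also: cells exposed to compounds for 22 h at 37 °C before the viability read; nearly all actives have a fitted effect of over 30% in size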); conditions: VM7Luc4E2 viability, CellTiter-Fluor fluorescence, 22 h; series mostly up to 92.4 µM
In short: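 Cell viability in VM7Luc4E2 cells (endogenous full-length ER-alpha) measured by CellTiter-Fluor fluorescence in the same wells as the luciferase screen. Cells pre-cultured 5 days in charcoal-stripped serum, then treated 22 h with compounds at 15 concentrations plus 10.0nM ICI-182,780.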

[9] = biological target: Progesterone receptor (Homo sapiens) (UniProt P06401); experiment: qHTS assay to identify small molecule agonists of the progesterone receptor (PR) signaling pathway (AID 1346784); conditions: PR-UAS-bla HEK293T, beta-lactamase FRET ratio, 16 h; series mostly up to 92.4 µM; also: nearly all actives have a fitted effect of over 30% in size
In short: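 Beta-lactamase reporter read-out: after 16 hr compound treatment at 37C and a further 2 hr at room temperature with LiveBLAzer B/G FRET substrate, fluorescence was measured in PR-UAS-bla HEK 293T cells grown in 2% charcoal-stripped serum.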

[10] = biological target: Progesterone receptor (Homo sapiens) (UniProt P06401); experiment: qHTS assay to identify small molecule antagonists of the progesterone receptor (PR) signaling pathway (AID 1346795; active = well fitted inhibition curve with a large enough effect in the signal ratio in the repeat runs, not every such curve was filed as active; the % refers to the signal ratio); conditions: PR-UAS-bla HEK293T, beta-lactamase FRET ratio, 16 h; series mostly up to 92.4 µM
In short: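 Read-out is fluorescence from the LiveBLAzer B/G FRET substrate, cleaved by a UAS-controlled beta-lactamase in PR-UAS-bla HEK293T cells after 16 hr exposure to compound plus 1 nM promegestone (final), followed by 2 hr at room temperature.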

[11] = qHTS assay to identify small molecule antagonists of the progesterone receptor (PR) signaling pathway - cell viability counter screen (AID 1346798; active = well fitted curve in the direction sought with a large enough effect in the repeat runs; an effect the other way counts as inactive or inconclusive;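 also: HEK293T PR-UAS-bla cells stimulated with the agonist R5020; nearly all actives have a fitted effect of over 50% in size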); conditions: PR-UAS-bla HEK293T viability, CellTiter-Glo luminescence, 16 h; series mostly up to 92.4 µM
In short: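 HEK293T PR-UAS-bla, 2% charcoal-stripped FBS; 4 hr pre-plate; cpd + R5020, 16 h 37C; LiveBLAzer read first; then CellTiter-Glo 30 min RT, luminescence.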

[12] = qHTS assay to identify small molecule agonists of the progesterone receptor (PR) signaling pathway - cell viability counter screen (AID 1346799); conditions: PR-UAS-bla HEK293T viability, CellTiter-Glo luminescence, 16 h; series mostly up to 92.4 µM; also: nearly all actives have a fitted effect of over 45% in size
In short: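 Luminescence from CellTiter-Glo, added after the beta-lactamase FRET read in the same wells, gave cytotoxicity in PR-UAS-bla HEK293T cells treated with compounds for 16 hr at 37C.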

[13] = qHTS assay to identify small molecule antagonists of the TGF-beta/Smad signaling pathway - cell viability counter screen (AID 1346824; active = well fitted curve in the direction sought with a large enough effect in the repeat runs; an effect the other way counts as inactive or inconclusive; also: nearly all actives have a fitted effect of over 50% in size); conditions: SBE-bla HEK293T viability, CellTiter-Glo luminescence; series mostly up to 76.8 µM
In short: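 SBE-bla HEK 293T cells, incubated overnight, then compound plus 0.25 ng/mL TGF-beta1 (stock added) for 5 hr at 37 C. Viability was read in the same wells by CellTiter-Glo luminescence after 30 min at room temperature.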

[14] = qHTS assay to identify small molecule agonists of the TGF-beta/Smad signaling pathway (AID 1346859; active = well fitted activation curve with a large enough effect in the signal ratio in the repeat runs, not every such curve was filed as active; the % refers to the signal ratio); conditions: SBE-bla HEK293T, TGF-beta/Smad beta-lactamase reporter, 5 h; series mostly up to 76.8 µM
In short: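 SBE-bla HEK 293T, 4,000 cells/well, plated o/n; cpd in DMSO, 5 hr, 37 C/5% CO2; B/G FRET substrate 2 hr RT; ex 405, em 460/530 nm.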

[15] = biological target: Androgen receptor (Homo sapiens) (UniProt P10275); experiment: qHTS assay to identify small molecule agonists of the androgen receptor (AR) signaling pathway in the presence of an antagonist (AID 1259381); conditions: MDA-kb2 MMTV-luciferase, AR agonist + nilutamide, 16 h; series mostly up to 42.5 µM; also: nearly all actives have a fitted effect of over 15% in size
In short: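 MDA-kb2 cells carrying MMTV-luciferase (AR/GR responsive), 3,000 cells/well, co-treated with 3.0 uM nilutamide final. Compounds at 15 concentrations, 16 hr at 37C without CO2. Luciferase luminescence read after 30 min with ONE-Glo.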

[16] = qHTS assay to identify small molecule antagonists of the estrogen receptor beta (ER-beta) signaling pathway - cell viability counter screen (AID 1259382; active = well fitted curve in the direction sought with a large enough effect in the repeat runs; an effect the other way counts as inactive or inconclusive; also: nearly all actives have a fitted effect of over 55% in size); conditions: ER-beta-UAS-bla HEK293T viability, CellTiter-Glo luminescence, 16 h; series mostly up to 92.4 µM
In short: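 ER-beta-UAS-bla HEK293T cells in 2% charcoal-stripped FBS medium, treated with compound plus 1 nM 17-beta-estradiol for 16 h at 37C. Viability read by CellTiter-Glo luminescence after 30 min at room temperature in the same wells.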

[17] = qHTS assay to identify small molecule agonists of the TGF-beta/Smad signaling pathway - cell viability counter screen (AID 1346829; active = well fitted curve in the direction sought with a large enough effect in the repeat runs; an effect the other way counts as inactive or inconclusive; also: top concentration of the series differs between compounds; nearly all actives have a fitted effect of over 45% in size); conditions: SBE-bla HEK293T viability, CellTiter-Glo luminescence, 5 h; series mostly up to 76.8 µM
In short: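 In parallel with the Smad reporter read, viability of HEK 293T cells stably carrying SBE-bla is quantified by ATP luminescence following 5 hr compound treatment.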

[18] = biological target: Thyrotropin-releasing hormone receptor (Homo sapiens) (UniProt P34981); experiment: qHTS assay to identify small molecule antagonists of the thyrotropin-releasing hormone receptor (TRHR) signaling pathway (AID 1346877; active = well fitted inhibition curve with a large enough effect in the repeat runs, not every such curve was filed as active); conditions: TRHR-HEK293, TRH-induced calcium fluorescence, antagonist mode; series mostly up to 51.3 µM
In short: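 TRHR-expressing HEK293 cells loaded with calcium dye for 2 h at 37 C; compounds pre-incubated 5 min at room temperature before TRH challenge at 1 nM final. Intracellular calcium fluorescence read kinetically for 3 min; 15 concentrations in triplicate.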

[19] = biological target: Estrogen receptor beta (Homo sapiens) (UniProt Q92731); experiment: qHTS assay to identify small molecule agonists of the estrogen receptor beta (ER-beta) signaling pathway (AID 1259377; active = well fitted activation curve with a large enough effect in the signal ratio in the repeat runs, not every such curve was filed as active; the % refers to the signal ratio); conditions: ER-beta-UAS-bla HEK293T, beta-lactamase FRET ratio, 16 h; series mostly up to 92.4 µM
In short: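 HEK293T ER-beta-UAS-bla; 2% charcoal-stripped FBS; cells pre-incubated 6 hr, compound 16 hr, 37C/5% CO2; LiveBLAzer B/G FRET substrate 2 h RT; fluorescence intensity read.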

[20] = biological target: Estrogen receptor beta (Homo sapiens) (UniProt Q92731); experiment: qHTS assay to identify small molecule antagonists of the estrogen receptor beta (ER-beta) signaling pathway (AID 1259378; active = well fitted inhibition curve with a large enough effect in the signal ratio in the repeat runs, not every such curve was filed as active; the % refers to the signal ratio); conditions: ER-beta-UAS-bla HEK293T, beta-lactamase FRET ratio, 16 h; series mostly up to 92.4 µM
In short: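 ER-beta-UAS-bla HEK293T cells in 2% charcoal-stripped FBS medium treated with compound plus 1nM final 17-beta-estradiol for 16 hr at 37C. Beta-lactamase reporter read by FRET substrate fluorescence after 2 hours at room temperature.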

Measured: Potency

Thyrotropin receptor (Homo sapiens), sequence (P16473 whole entry, looked up): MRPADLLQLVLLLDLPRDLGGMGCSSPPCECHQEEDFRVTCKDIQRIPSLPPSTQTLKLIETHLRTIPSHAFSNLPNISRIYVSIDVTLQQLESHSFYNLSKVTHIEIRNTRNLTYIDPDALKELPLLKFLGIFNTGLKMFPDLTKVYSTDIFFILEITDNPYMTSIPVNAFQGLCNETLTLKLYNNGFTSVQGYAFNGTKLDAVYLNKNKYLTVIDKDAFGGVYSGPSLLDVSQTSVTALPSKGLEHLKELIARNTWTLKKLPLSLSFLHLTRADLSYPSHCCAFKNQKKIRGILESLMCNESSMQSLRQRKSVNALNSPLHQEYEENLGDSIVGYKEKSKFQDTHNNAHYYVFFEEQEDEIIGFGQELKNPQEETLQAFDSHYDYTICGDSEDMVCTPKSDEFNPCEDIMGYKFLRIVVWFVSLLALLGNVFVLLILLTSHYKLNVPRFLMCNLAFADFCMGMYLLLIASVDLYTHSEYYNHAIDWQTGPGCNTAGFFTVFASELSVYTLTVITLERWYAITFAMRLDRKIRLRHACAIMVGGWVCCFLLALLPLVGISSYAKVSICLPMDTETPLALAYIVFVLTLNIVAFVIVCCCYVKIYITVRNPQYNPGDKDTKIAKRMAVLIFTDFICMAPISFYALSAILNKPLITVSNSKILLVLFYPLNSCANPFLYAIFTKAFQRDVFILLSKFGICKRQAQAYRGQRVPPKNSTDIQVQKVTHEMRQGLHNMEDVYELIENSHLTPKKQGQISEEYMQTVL
Estrogen receptor (Homo sapiens), sequence (P03372 whole entry, looked up): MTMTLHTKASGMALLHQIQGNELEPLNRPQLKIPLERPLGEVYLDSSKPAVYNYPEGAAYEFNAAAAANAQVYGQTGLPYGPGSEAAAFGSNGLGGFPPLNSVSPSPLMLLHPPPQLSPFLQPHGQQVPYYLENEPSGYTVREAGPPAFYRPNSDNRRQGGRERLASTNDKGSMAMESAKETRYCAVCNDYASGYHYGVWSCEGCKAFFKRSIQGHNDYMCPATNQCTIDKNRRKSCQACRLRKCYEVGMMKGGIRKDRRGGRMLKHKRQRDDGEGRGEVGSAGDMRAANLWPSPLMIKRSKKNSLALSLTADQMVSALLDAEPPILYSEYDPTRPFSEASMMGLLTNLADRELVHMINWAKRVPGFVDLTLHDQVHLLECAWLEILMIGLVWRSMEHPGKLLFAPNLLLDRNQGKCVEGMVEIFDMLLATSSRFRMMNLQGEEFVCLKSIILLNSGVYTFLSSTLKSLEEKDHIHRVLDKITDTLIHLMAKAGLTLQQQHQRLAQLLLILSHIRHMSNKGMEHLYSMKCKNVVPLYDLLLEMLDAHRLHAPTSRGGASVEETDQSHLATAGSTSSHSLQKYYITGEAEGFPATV
Progesterone receptor (Homo sapiens), sequence (P06401 whole entry, looked up): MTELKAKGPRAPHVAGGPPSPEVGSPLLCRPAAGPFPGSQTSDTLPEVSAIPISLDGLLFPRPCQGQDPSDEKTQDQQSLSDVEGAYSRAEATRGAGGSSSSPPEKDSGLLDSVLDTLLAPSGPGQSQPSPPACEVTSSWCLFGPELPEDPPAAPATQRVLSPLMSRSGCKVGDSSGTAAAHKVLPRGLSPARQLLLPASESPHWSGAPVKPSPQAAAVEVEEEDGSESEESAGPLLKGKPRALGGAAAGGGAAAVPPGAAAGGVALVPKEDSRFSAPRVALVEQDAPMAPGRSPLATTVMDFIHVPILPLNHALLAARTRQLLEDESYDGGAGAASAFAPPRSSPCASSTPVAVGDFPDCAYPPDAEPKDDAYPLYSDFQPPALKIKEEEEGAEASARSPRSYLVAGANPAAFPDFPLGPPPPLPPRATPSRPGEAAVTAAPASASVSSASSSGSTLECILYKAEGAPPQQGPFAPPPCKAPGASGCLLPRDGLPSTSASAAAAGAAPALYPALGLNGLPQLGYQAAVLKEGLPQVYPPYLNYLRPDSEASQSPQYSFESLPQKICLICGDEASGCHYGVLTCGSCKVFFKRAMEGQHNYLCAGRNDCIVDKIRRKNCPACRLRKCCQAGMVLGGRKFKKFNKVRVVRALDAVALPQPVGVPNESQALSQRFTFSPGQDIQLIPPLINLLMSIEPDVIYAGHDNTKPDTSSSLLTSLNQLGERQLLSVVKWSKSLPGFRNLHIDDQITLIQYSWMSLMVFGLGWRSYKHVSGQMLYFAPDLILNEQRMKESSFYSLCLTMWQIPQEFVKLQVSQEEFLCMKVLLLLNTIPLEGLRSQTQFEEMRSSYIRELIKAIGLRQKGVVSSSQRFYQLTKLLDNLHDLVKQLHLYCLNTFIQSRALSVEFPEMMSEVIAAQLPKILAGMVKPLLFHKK
Thyrotropin-releasing hormone receptor (Homo sapiens), sequence (P34981 whole entry, looked up): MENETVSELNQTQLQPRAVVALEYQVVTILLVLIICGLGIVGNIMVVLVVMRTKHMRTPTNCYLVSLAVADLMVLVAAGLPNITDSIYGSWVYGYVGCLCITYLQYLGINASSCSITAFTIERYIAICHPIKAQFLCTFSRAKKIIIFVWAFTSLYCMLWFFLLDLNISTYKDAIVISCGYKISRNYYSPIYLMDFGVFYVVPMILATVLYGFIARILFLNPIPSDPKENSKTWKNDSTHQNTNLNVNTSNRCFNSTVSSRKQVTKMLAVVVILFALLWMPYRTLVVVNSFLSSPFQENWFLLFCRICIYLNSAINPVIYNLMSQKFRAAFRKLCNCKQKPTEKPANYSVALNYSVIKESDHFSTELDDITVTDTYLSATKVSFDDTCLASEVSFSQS
Estrogen receptor beta (Homo sapiens), sequence (Q92731 whole entry, looked up): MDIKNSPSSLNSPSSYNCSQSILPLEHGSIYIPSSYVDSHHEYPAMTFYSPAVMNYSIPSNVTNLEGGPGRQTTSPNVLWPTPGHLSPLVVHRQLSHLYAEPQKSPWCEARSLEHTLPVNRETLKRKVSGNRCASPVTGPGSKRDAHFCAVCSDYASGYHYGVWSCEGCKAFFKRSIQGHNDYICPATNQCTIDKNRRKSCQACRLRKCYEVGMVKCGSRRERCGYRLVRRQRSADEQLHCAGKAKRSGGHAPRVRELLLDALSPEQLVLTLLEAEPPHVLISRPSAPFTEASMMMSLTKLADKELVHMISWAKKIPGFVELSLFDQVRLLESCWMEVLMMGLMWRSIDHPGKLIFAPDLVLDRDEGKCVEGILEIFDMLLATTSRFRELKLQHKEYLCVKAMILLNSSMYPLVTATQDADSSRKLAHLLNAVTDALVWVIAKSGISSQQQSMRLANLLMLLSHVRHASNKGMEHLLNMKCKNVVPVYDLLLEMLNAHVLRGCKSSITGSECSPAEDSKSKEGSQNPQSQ
Androgen receptor (Homo sapiens), sequence (P10275 whole entry, looked up): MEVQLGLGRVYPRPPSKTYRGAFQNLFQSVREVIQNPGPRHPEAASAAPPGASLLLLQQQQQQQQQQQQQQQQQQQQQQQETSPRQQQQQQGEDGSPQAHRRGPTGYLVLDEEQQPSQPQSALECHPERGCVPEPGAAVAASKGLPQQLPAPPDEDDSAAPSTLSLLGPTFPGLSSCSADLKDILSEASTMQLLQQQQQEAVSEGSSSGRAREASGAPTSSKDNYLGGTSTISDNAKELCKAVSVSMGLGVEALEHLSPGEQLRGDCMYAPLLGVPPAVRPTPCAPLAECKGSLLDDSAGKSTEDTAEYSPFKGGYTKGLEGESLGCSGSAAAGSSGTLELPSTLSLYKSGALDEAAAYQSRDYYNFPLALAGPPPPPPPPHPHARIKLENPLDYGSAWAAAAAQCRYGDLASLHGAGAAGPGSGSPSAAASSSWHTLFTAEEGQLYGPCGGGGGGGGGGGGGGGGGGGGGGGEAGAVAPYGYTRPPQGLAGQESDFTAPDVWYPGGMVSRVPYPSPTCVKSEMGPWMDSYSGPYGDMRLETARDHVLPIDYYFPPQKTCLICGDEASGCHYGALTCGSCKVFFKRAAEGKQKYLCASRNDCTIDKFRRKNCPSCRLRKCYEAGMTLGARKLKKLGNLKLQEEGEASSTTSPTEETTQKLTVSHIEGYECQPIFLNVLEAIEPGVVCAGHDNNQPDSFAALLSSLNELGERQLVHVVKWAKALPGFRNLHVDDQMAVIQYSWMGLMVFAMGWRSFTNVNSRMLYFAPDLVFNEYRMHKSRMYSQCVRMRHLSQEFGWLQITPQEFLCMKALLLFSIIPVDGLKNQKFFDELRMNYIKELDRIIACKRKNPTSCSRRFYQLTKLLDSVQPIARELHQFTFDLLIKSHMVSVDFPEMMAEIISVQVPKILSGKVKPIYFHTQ

O=C(O)c1cccnc1C(=O)O
not listed: [15] | [16] | [17] | [18] | [19] | [20]
inactive: all other assays above

Nc1ccc(Cl)cc1[N+](=O)[O-]
not listed: [3] | [8] | [10] | [13] | [19] | [20]
inactive: all other assays above

CC(COc1ccc(C(C)(C)C)cc1)OS(=O)OCCCl (stereo unspecified)
active: [2] 1.94 µM
inactive: [1] | [16] | [5] | [7] | [8] | [13] | [17] | [14] | [18]

CC(C)OCC1CO1 (stereo unspecified)
not listed: [2] | [6] | [7] | [10] | [11] | [12] | [15] | [16]
inactive: all other assays above

CCCCCCCCCCCC(=O)[O][Sn]([CH2]CCC)([CH2]CCC)[O]C(=O)CCCCCCCCCCC
inactive: [2]
